Euclidean distance data for 39 compounds are collected here from the supplement of paper PMC10127200.

Counter-ions that a name gives are not always drawn.

The first assay relates to HEPG2. Briefly: Euclidean distance of Cell Painting phenotypic profile (signed KS, 77 features) to DMSO centroid (dimensionless distance); 5 or 10 uM (library dependent); higher = stronger phenotypic change vs DMSO (phenoactivity). Conditions: 48 h. The method in brief:
(§1)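 Library compounds were applied at 10 or 5 uM, depending on the library, with 0.1% DMSO final, for 48 h to five cancer lines and a healthy fibroblast line. After staining, cells were imaged confocally at 20X across 9 fields per well, and Harmony extracted 77 features, each scored as a signed Kolmogorov-Smirnov statistic against vehicle wells on the same plate. Phenoactivity is the Euclidean distance between each profile and the median vehicle profile, with profiles first plate-position corrected, correlation-weighted and averaged over replicates at the top dose.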
`CO[C@@H]1[C@H](OC(=O)/C=C/C=C/C=C/C=C/C(=O)O)CC[C@]2(CO2)[C@H]1[C@@]1(C)O[C@@H]1CC=C(C)C` [Fumagillin]: the Euclidean distance amounted to 1.89. In turn, `O=c1[nH]c(=O)n([C@H]2C[C@H](O)[C@@H](CO)O2)cc1C(F)(F)F` [Trifluridine] gave an Euclidean distance of 3.56. The same measure, in the same setting: with `O=C(Nc1ccccc1)Nc1ccc(-c2ccc(C(=O)[C@@H]3CCC[C@H]3C(=O)O)cc2)cc1` the figure was 1.92; with `N#Cc1cc(CN2CCC(Nc3ncnc4sc(Cl)cc34)CC2)ccc1F`, 1.15; with `COc1ccc(C2=N[C@@H](c3ccc(Cl)cc3)[C@@H](c3ccc(Cl)cc3)N2C(=O)N2CCNC(=O)C2)c(OC(C)C)c1` [Nutlin-3], 2.58.

`O=NN(CCCl)C(=O)NCCCl` [Carmustine] returned an Euclidean distance of 0.515. Compound `C=CC(=O)N1CC[C@H](n2nc(C#Cc3cc(OC)cc(OC)c3)c3c(N)ncnc32)C1` yielded an Euclidean distance of 3.97. With `Cc1cc(OCc2nnc(SC3CCCC3)n2-c2cccnc2)ccc1-c1ccc(S(C)(=O)=O)cc1`, the Euclidean distance turned out to be 3.86. In the case of `C=CCc1cccc(/C=N/NC(=O)CN2CCN(Cc3ccccc3)CC2)c1O`, the Euclidean distance was determined as 2.31. As to `NC(=O)N1CCC(CC(=O)N2CCC([C@H]3c4ncc(Br)cc4CCc4cc(Cl)cc(Br)c43)CC2)CC1` [Lonafarnib], the Euclidean distance came out at 1.1.

`COC(=O)CCC(=O)CN` [Methyl Aminolevulinate Hydrochloride] gave an Euclidean distance of 0.566. As to `O=C1N=C(O)NC1(c1ccccc1)c1ccccc1` [Phenytoin sodium], the Euclidean distance came to 0.937. On the same count and under the same terms, to `O=C1OC(CN2CCOCC2)CN1/N=C/c1ccc([N+](=O)[O-])o1` (stereo not given) [Furaltadone HCl] belongs 0.808; to `CNC(=O)c1cc(Oc2ccc3nc(N[C@@H]4CCCC[C@H]4O)sc3c2)ccn1`, 0.898; to `Cc1cnc(NC(=O)C2=C(O)c3ccccc3S(=O)(=O)N2C)s1` [Meloxicam], 1.84. `CN(C)CCCOc1nn(Cc2ccccc2)c2ccccc12` [Benzydamine HCl] came in with an Euclidean distance of 0.87.

As to `O=C(NCCCNc1nc(Nc2cccc(NC(=O)N3CCCC3)c2)ncc1I)c1cccs1`, the Euclidean distance amounted to 2.12. As for `N[C@@H](C(=O)N[C@@H]1C(=O)N2C(C(=O)O)=C(Cl)CS[C@H]12)c1ccccc1` [Cefaclor], the Euclidean distance turned out to be 0.709. Still for that read-out and setting: with `Cc1[nH]nc2ccc(-c3cncc(OC[C@@H](N)Cc4ccccc4)c3)cc12` the figure was 3.37; with `O=C1Nc2ccccc2/C1=C1/Nc2ccccc2C1=O` [Indirubin], 1.58; with `N[C@@H](CCC(=O)O)C(=O)O` [(S)-Glutamic acid], 0.834. `CC(=O)NS(=O)(=O)c1ccc(N)cc1` [Sulfacetamide sodium salt hydrate] had an Euclidean distance of 0.38. In turn, `Cc1cc(-c2ccccc2)nnc1NCCN1CCOCC1` [Minaprine dihydrochloride] returned an Euclidean distance of 0.555.

Regarding `COc1cc2c(cc1OC)[C@@H]1Cc3ccc(OC)c(OC)c3CN1CC2` [Rotundine], the Euclidean distance worked out at 0.595. Take `NC(=O)NC1NC(=O)NC1=O` (stereo not given) [Allantoin]: the Euclidean distance is 3.52.

In the case of `O=C(Nc1ccccc1)c1cc([N+](=O)[O-])ccc1Cl`, the Euclidean distance turned out to be 0.832.

A further assay has as its system OVCAR4. Described as above. Conditions: 48 h. The method in brief:
as §1
Consider `CN(C)CC(c1ccc(O)cc1)C1(O)CCCCC1` (stereo not given) [Desvenlafaxine], for which the Euclidean distance came out at 1.95.

`O=C1C[C@@H](c2ccc(O[C@@H]3O[C@H](CO)[C@@H](O)[C@H](O)[C@H]3O)cc2)Oc2cc(O)ccc21` [Liquiritin] returned an Euclidean distance of 1.16.

With `OC[C@H]1O[C@@H](Oc2cc(O)cc(/C=C/c3ccc(O)cc3)c2)[C@H](O)[C@@H](O)[C@@H]1O` [Polydatin], the Euclidean distance is 1.3.

`NC(=O)NCCC[C@H](N)C(=O)O` [L-Citrulline] returned an Euclidean distance of 0.761. `NS(=O)(=O)c1cc2c(cc1Cl)N=C(CSCc1ccccc1)NS2(=O)=O` [Benzthiazide] gave an Euclidean distance of 1.62.

Consider `CCC(=O)NS(=O)(=O)c1ccc(-c2c(-c3ccccc3)noc2C)cc1` [Parecoxib Sodium], for which the Euclidean distance worked out at 0.905.

The compound `COc1cc(C(=O)O)ccc1NC(=O)[C@@H]1N[C@@H](CC(C)(C)C)[C@](C#N)(c2ccc(Cl)cc2F)[C@H]1c1cccc(Cl)c1F` [Idasanutlin (RG-7388)] showed an Euclidean distance of 1.59. Same read-out and setting: to `O=C1CCCC(=O)C1C(=O)c1ccc(C(F)(F)F)cc1[N+](=O)[O-]` [Nitisinone] belongs 1.09. Regarding `Cc1cn[nH]c1` [Fomepizole], the Euclidean distance was 0.897. `CC(C)(C)c1cc(/C=C(\C#N)C(N)=S)cc(C(C)(C)C)c1O` [Tyrphostin AG 879] had an Euclidean distance of 1.01. The compound `CN1CC[C@H](c2c(O)cc(O)c3c(=O)cc(-c4ccccc4Cl)oc23)[C@H](O)C1` [Flavopiridol HCl] yielded an Euclidean distance of 3.45. Still for that read-out and setting: with `COc1ncc(-c2ccc3nccc(-c4ccnnc4)c3c2)cc1NS(=O)(=O)c1ccc(F)cc1F` the figure was 3.04; with `C[C@@H](NCCCc1cccc(C(F)(F)F)c1)c1cccc2ccccc12` [Cinacalcet HCl], 1.42. `CO[C@@H]1[C@H](OC(=O)/C=C/C=C/C=C/C=C/C(=O)O)CC[C@]2(CO2)[C@H]1[C@@]1(C)O[C@@H]1CC=C(C)C` [Fumagillin] yielded an Euclidean distance of 3.29. On to `O=c1[nH]c(=O)n([C@H]2C[C@H](O)[C@@H](CO)O2)cc1C(F)(F)F` [Trifluridine], for which the Euclidean distance came out at 2.85. Still for that read-out and setting: with `O=C(Nc1ccccc1)Nc1ccc(-c2ccc(C(=O)[C@@H]3CCC[C@H]3C(=O)O)cc2)cc1` the figure was 0.814; with `N#Cc1cc(CN2CCC(Nc3ncnc4sc(Cl)cc34)CC2)ccc1F`, 1.37; with `COc1ccc(C2=N[C@@H](c3ccc(Cl)cc3)[C@@H](c3ccc(Cl)cc3)N2C(=O)N2CCNC(=O)C2)c(OC(C)C)c1` [Nutlin-3], 1.17. Compound `O=NN(CCCl)C(=O)NCCCl` [Carmustine] yielded an Euclidean distance of 0.875. Turning to `C=CC(=O)N1CC[C@H](n2nc(C#Cc3cc(OC)cc(OC)c3)c3c(N)ncnc32)C1`, the Euclidean distance stood at 1.58.

`Cc1cc(OCc2nnc(SC3CCCC3)n2-c2cccnc2)ccc1-c1ccc(S(C)(=O)=O)cc1` came in with an Euclidean distance of 3.73. Compound `C=CCc1cccc(/C=N/NC(=O)CN2CCN(Cc3ccccc3)CC2)c1O` displayed an Euclidean distance of 2.68. In turn, `NC(=O)N1CCC(CC(=O)N2CCC([C@H]3c4ncc(Br)cc4CCc4cc(Cl)cc(Br)c43)CC2)CC1` [Lonafarnib] had an Euclidean distance of 1.63.

In turn, `COC(=O)CCC(=O)CN` [Methyl Aminolevulinate Hydrochloride] came in with an Euclidean distance of 1.34. Turning to `O=C1N=C(O)NC1(c1ccccc1)c1ccccc1` [Phenytoin sodium], the Euclidean distance turned out to be 1.27. In the case of `O=C1OC(CN2CCOCC2)CN1/N=C/c1ccc([N+](=O)[O-])o1` (stereo not given) [Furaltadone HCl], the Euclidean distance came out at 2.22.

Regarding `CNC(=O)c1cc(Oc2ccc3nc(N[C@@H]4CCCC[C@H]4O)sc3c2)ccn1`, the Euclidean distance came out at 1.22. The compound `Cc1cnc(NC(=O)C2=C(O)c3ccccc3S(=O)(=O)N2C)s1` [Meloxicam] came in with an Euclidean distance of 0.784. Turning to `CN(C)CCCOc1nn(Cc2ccccc2)c2ccccc12` [Benzydamine HCl], the Euclidean distance turned out to be 1.33. Turning to `O=C(NCCCNc1nc(Nc2cccc(NC(=O)N3CCCC3)c2)ncc1I)c1cccs1`, the Euclidean distance worked out at 4.44. `N[C@@H](C(=O)N[C@@H]1C(=O)N2C(C(=O)O)=C(Cl)CS[C@H]12)c1ccccc1` [Cefaclor] yielded an Euclidean distance of 1.53. As to `Cc1[nH]nc2ccc(-c3cncc(OC[C@@H](N)Cc4ccccc4)c3)cc12`, the Euclidean distance was determined as 5.52.

For the compound `O=C1Nc2ccccc2/C1=C1/Nc2ccccc2C1=O` [Indirubin], the Euclidean distance is 1.03.

`N[C@@H](CCC(=O)O)C(=O)O` [(S)-Glutamic acid] came in with an Euclidean distance of 1.57. Regarding `CC(=O)NS(=O)(=O)c1ccc(N)cc1` [Sulfacetamide sodium salt hydrate], the Euclidean distance was determined as 1.53. On the same count and under the same terms, to `Cc1cc(-c2ccccc2)nnc1NCCN1CCOCC1` [Minaprine dihydrochloride] belongs 1.06; to `COc1cc2c(cc1OC)[C@@H]1Cc3ccc(OC)c(OC)c3CN1CC2` [Rotundine], 1.2; to `NC(=O)NC1NC(=O)NC1=O` (stereo not given) [Allantoin], 1.68. Still for that read-out and setting: with `O=C(Nc1ccccc1)c1cc([N+](=O)[O-])ccc1Cl` the figure was 1.2.
